For five molecules, potency estimated from few doses results are on record in publication PMC11062922 (Nature Chemical Biology, 2023).

Read-outs that look alike come from different tables or passages of the source.

What all share (design): species or system human, MV4-11 + K-562 + COLO205 + SK-N-BE2 + OVCAR-8
One test concerns CDK6. To be noted: read-out: apparent Kd, n = 1.
The test system of another test is FYN. The following applies: read-out: apparent Kd; compound concentrations:100 nM and 1000 nM (sheet 'Samples'); n = 1.
Another test relates to MAP2K2. The following applies: read-out: apparent Kd; compound concentrations:100 nM and 1000 nM (sheet 'Samples'); n = 1.
For the next test, the system named is MAPK14. The following applies: read-out: apparent Kd, n = 1.
The test system of a further test is PI4KA. The following applies: read-out: apparent Kd; compound concentrations:100 nM and 1000 nM (sheet 'Samples'); n = 1.
The next test relates to PIK3C2A. The following applies: read-out: apparent Kd; compound concentrations:100 nM and 1000 nM (sheet 'Samples'); n = 1.
A further test relates to PIK3C3. To be noted: read-out: apparent Kd; compound concentrations:100 nM and 1000 nM (sheet 'Samples'); n = 1.
In the next test the test system is PIK3CB. To be noted: read-out: apparent Kd; compound concentrations: 100 nM and 1000 nM (sheet 'Samples'), CATDS: 0.44243244506727197; n = 1.
The test system of the next test is PIK3CD. To be noted: read-out: apparent Kd, compound concentrations: 100 nM and 1000 nM (sheet 'Samples'), n = 1.
A further test concerns PIM2. To be noted: read-out: apparent Kd; compound concentrations:100 nM and 1000 nM (sheet 'Samples'); n = 1.
The subject of the next test is PRKDC. To be noted: read-out: apparent Kd; compound concentrations:100 nM and 1000 nM (sheet 'Samples'); n = 1.
A further test concerns RIOK2. To be noted: read-out: apparent Kd, n = 1.
The test system of another test is VDAC3. To be noted: read-out: apparent Kd; compound concentrations:100 nM and 1000 nM (sheet 'Samples'); n = 1.
The next test deals with CDKL5. The following applies: read-out: apparent Kd; compound concentrations: 100 nM and 1000 nM (sheet 'Samples'), CATDS: 0.49229073825052599; n = 1.
The subject of the next test is TESK1. To be noted: read-out: apparent Kd; compound concentrations: 100 nM and 1000 nM (sheet 'Samples'), CATDS: 0.50795455679108803; n = 1.
In another test the test system is CLK1. The following applies: read-out: apparent Kd; compound concentrations: 100 nM and 1000 nM (sheet 'Samples'), CATDS: 0.17433508542258599; n = 1.
Another test concerns CLK4. The following applies: read-out: apparent Kd; compound concentrations: 100 nM and 1000 nM (sheet 'Samples'), CATDS: 0.16932447657893401; n = 1.
For another test, the system named is CSNK2A1;CSNK2A3. To be noted: read-out: apparent Kd; compound concentrations: 100 nM and 1000 nM (sheet 'Samples'), CATDS: 0.234359592666399; n = 1.
Another test has as its system CSNK2A2. To be noted: read-out: apparent Kd; compound concentrations: 100 nM and 1000 nM (sheet 'Samples'), CATDS: 0.363288777813424; n = 1.
Another test concerns DYRK1A. The following applies: read-out: apparent Kd; compound concentrations: 100 nM and 1000 nM (sheet 'Samples'), CATDS: 0.15776551091334201; n = 1.
The test system of another test is HSP90B1. The following applies: read-out: apparent Kd; compound concentrations:100 nM and 1000 nM (sheet 'Samples'); n = 1.
The subject of the next test is MAP2K1. The following applies: read-out: apparent Kd; compound concentrations:100 nM and 1000 nM (sheet 'Samples'); n = 1.
The test system of another test is NNT. The following applies: read-out: apparent Kd; compound concentrations:100 nM and 1000 nM (sheet 'Samples'); n = 1.
Another test relates to NQO1. To be noted: read-out: apparent Kd, n = 1.
A further test relates to ERCC2. To be noted: read-out: apparent Kd; compound concentrations: 100 nM and 1000 nM (sheet 'Samples'), CATDS: 8.00195217918135E-2; n = 1.
The subject of the next test is ILK. To be noted: read-out: apparent Kd; compound concentrations: 100 nM and 1000 nM (sheet 'Samples'), CATDS: 9.2277554070836695E-2; n = 1.
The next test has as its system IRAK1. To be noted: read-out: apparent Kd; compound concentrations: 100 nM and 1000 nM (sheet 'Samples'), CATDS: 0.100374426884943; n = 1.
For another test, the system named is MAPK11. The following applies: read-out: apparent Kd; compound concentrations: 100 nM and 1000 nM (sheet 'Samples'), CATDS: 0.114875582953057; n = 1.
The test system of a further test is PRKCQ. The following applies: read-out: apparent Kd; compound concentrations: 100 nM and 1000 nM (sheet 'Samples'), CATDS: 8.2854130075837501E-2; n = 1.
Where [1] appears, read: compound concentrations:100 nM and 1000 nM (sheet 'Samples').

For `O=c1cc(N2CCOCC2)nc2n(Cc3cccc(F)c3)ccn12` [GSK2297430A], the potency estimated from few doses is 2000 nM in the test on CDK6 (setting [1]); 1140 nM in the test on FYN; 1780 nM in the test on MAP2K2; 1450 nM in the test with MAPK14 (setting [1]); 1610 nM with PI4KA; 2440 nM in the test with PIK3C2A. Also, the potency estimated from few doses in the test on PIK3C3 was 235 nM; in the test with PIK3CB it was 31.5 nM; in the test with PIK3CD (CATDS: 0.27438684743153402) it was 68.1 nM; with PIM2 it was 1670 nM; with PRKDC it was 1130 nM; in the test with RIOK2 (setting [1]), 1490 nM. Moreover, the potency estimated from few doses in the test on VDAC3 was 1830 nM.
As for `CCn1c(-c2c(N)noc2C)nc2cnccc21` [SB-737856], the potency estimated from few doses is 1930 nM in the test with CDKL5 and 1820 nM in the test on TESK1.
In the case of `CCOc1ccccc1CCNC1=NC(=O)/C(=C/c2ccc3ncccc3c2)S1` [RO4503314-000], the potency estimated from few doses is 469 nM in the test on CLK1; 505 nM with CLK4; 246 nM in the test with CSNK2A1;CSNK2A3; 118 nM in the test with CSNK2A2; 615 nM in the test on DYRK1A.
Turning to `CC(C(=O)NC1CCN(c2ccnc(Nc3ccc(F)cc3)n2)C1)c1ccc(Cl)cc1` (stereo not drawn) [GSK1379713A], the potency estimated from few doses in the test on CDK6 (setting [1]) is 2080 nM; in the test on HSP90B1, 88 nM; in the test with MAP2K1, 2230 nM; in the test on MAP2K2, 1460 nM; with NNT, 1400 nM; in the test on NQO1 (setting [1]) it was 1650 nM.
For the molecule `Cl.Nc1c(C(=O)c2cccc(-c3cccnc3)c2)cnn1-c1ccc(F)cc1` [RO1162529-002], the potency estimated from few doses in the test on CDK6 (compound concentrations: 100 nM and 1000 nM (sheet 'Samples'), CATDS: 9.94086879029107E-2) was 1190 nM; in the test on ERCC2, 2030 nM; with ILK, 1410 nM; in the test with IRAK1 it was 1160 nM; in the test with MAPK11 it was 877 nM; in the test with MAPK14 (compound concentrations: 100 nM and 1000 nM (sheet 'Samples'), CATDS: 9.0546615649564399E-2) it was 1470 nM. The potency estimated from few doses in the test with NQO1 (compound concentrations: 100 nM and 1000 nM (sheet 'Samples'), CATDS: 0.102757075513336) is 1100 nM; in the test with PIK3CD (CATDS: 0.395344018245397), 126 nM; in the test with PRKCQ, 1850 nM; in the test with RIOK2 (compound concentrations: 100 nM and 1000 nM (sheet 'Samples'), CATDS: 7.9590231457497898E-2), 2060 nM.
